The record followed here is PubChem BioAssay.

Calls of active or inactive are those of the source.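 Rule for the calls, unless noted: active = fluorescence slope after compound addition differing from the mean of all screened samples at 99.7% confidence, in either direction; inactive = the rest.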

Assay [1] in a line: inhibitors of TNFa-induced NFkB p65 translocation, primary screen, imaging, HUVEC, MLSMR starter and 10KST1 sets (AID 438;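 active = inhibition above 20% together with a positive visual image hit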;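 note: compound added about 3h40 before a 20 min TNFalpha stimulation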;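 for inhibition: signal is the nuclear over cytoplasmic p65 intensity ratio per well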). The settings on record: HUVEC TNFa-induced p65 nuclear translocation; cell count: measured here: nuclei count (cytotoxicity indicator), at 2.08 µM; inhibition: at 2 µM, stronger effect = higher value, 0% TNFa-plus-vehicle, 100% no-TNFa wells.
Assay [2] is described as follows: reduction of polyQ htt aggregates in cells – imaging, exon1htt(103Q)mCFP cells, high-content imaging, primary screen (AID 483;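 active = visual image review flags a hit and inhibition of aggregation exceeds 20%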;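 note: compound exposure lasted 3 days before fixation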;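 for nuclei count: percent of the per-plate median nuclei count of sample wells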). The settings on record: exon1htt(103Q)mCFP cell line, aggregate imaging, at 2 µM; inhibition of aggregation: stronger effect = higher value; nuclei count: measured here: cell count, toxicity.
A short description of assay [3]: endothelial E-selectin expression blockers – imaging, HUVEC, immunofluorescence, MLSMR starter and 10KST1 sets, primary screen (AID 487;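 active = visually confirmed hit in the image check and inhibition above 20%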;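 for inhibition: signal is fraction of cell area covered by stained E-selectin grains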;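 for nuclei count: 100% = median nuclei count of all wells on the same plate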). The settings on record: HUVEC TNFalpha-induced E-selectin immunofluorescence imaging, at 2 µM; inhibition: stronger effect = higher value; nuclei count: measured here: cell number, toxicity.
Assay [4] concerns the target Voltage-gated potassium channel subunit beta-2 (Rattus norvegicus) (UniProt P62483). Nature of the assay: inhibitors of rat Kvbeta2 reductase activity – biochemical, NADPH fluorescence, primary screen (AID 622;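 active = fluorescence slope higher than the sample average by over 3 SD, cut at about -0.22 in these data, passing the limit was not always enough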;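 note: slope of raw intensity against log time taken from 70 to 1610 s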). The settings on record: recombinant KvBeta, 4-cyanobenzaldehyde reduction, at 10 µM, stronger effect = higher value.
For assay [5] the target is unchanged. Nature of the assay: enhancers of rat Kvbeta2 NADPH turnover – biochemical, NADPH fluorescence, primary screen (AID 623;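 active = NADPH fluorescence slope more negative than the mean of all samples by about 3 SD, 99.7% confidence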;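 note: fluorescence intensity change per second fitted from 20 to 320 s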). The settings on record: Recombinant KvBeta, NADPH fluorescence decrease slope, 10 min; at 10 µM; stronger effect = lower value.
In assay [6] the target is Alpha-2C adrenergic receptor (Homo sapiens) (UniProt P18825). Nature of the assay: compounds altering alpha2C-coupled GIRK flux – cell-based, HEK293 alpha2C/GIRK1/2, thallium flux, primary screen (AID 624).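 Note: slope of fluorescence ratio to pre-addition baseline per second over 15 to 24 s.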 The settings on record: thallium flux BTC fluorescence, at 10 µM, actives lie on both sides.
Alpha-2C adrenergic receptor (Homo sapiens), sequence (P18825 whole entry, looked up): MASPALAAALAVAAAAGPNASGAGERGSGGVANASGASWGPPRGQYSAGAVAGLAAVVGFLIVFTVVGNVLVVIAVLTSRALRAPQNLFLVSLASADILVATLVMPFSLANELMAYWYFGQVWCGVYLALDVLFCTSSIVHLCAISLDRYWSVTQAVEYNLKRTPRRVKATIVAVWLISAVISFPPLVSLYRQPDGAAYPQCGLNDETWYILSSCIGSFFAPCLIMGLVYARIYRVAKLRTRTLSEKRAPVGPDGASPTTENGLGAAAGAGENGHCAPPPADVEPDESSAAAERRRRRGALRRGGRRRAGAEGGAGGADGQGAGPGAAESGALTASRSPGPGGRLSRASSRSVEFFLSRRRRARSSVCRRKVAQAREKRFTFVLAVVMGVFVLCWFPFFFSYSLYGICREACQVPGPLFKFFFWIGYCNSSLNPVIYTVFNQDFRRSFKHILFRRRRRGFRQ
Assay [7] can be described thus: blockers of RIG-like receptor reporter activation – cell-based, Sendai virus stimulus, luciferase, 10K MLSCN set, TLR/RLR signaling modifier project, primary screen (AID 602276;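 active = inhibition at or above 50% at 10 µM; inactive = inhibition below 50%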;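 note: firefly luciferase from ISG56 promoter only with Renilla not read in this screen; 0% = Sendai virus plus DMSO and 100% = medium plus DMSO without virus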). The settings on record: HEK293 RL24 IRF3 luciferase reporter, at 10 µM, stronger effect = higher value. A general note: In a reporter assay the amount or activity of a reporter protein is the signal.

The nature of assay [8]: TLR3 IRF3 reporter activation blockers – cell-based, poly I:C stimulus, luciferase, 10K MLSCN set, primary screen (AID 602277;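 active = inhibition of the reporter signal at or above 50%; inactive = inhibition below 50%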). The settings on record: HEK293-TLR3 RL24 IRF3 luciferase reporter, at 10 µM, stronger effect = higher value.

Broadly, the inhibition is the change of the read-out against control, counted positive when it falls.

Voltage-gated potassium channel subunit beta-2 (Rattus norvegicus), sequence (P62483 whole entry, looked up): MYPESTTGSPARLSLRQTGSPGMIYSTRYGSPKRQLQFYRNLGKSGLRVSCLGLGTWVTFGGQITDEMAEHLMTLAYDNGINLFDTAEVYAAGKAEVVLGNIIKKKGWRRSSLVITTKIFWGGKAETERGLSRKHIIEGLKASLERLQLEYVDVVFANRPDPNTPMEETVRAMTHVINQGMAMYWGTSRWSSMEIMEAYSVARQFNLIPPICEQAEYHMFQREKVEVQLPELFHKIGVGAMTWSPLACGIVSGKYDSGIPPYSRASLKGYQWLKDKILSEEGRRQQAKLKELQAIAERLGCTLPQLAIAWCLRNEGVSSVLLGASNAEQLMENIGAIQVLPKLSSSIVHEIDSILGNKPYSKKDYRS

Take `O=S1(=O)N=C(Nc2nc3c(s2)CCCC3)c2ccccc21`: in assay [1], the cell count was 319. Further, the inhibition in assay [1] is -4.2% (inactive); in assay [3] it was -33.1% (inactive); in assay [7] it was -62.5% (inactive); in assay [8] it was -97.7% (inactive). The inhibition of aggregation in assay [2] is 5% (inactive). For the same molecule, the values for the nuclei count in assay [2] and in assay [3] were 102% and 111%, respectively. Also, the fluorescence slope in assay [4] was -0.468 (inactive). In assay [5], the NADPH fluorescence slope was 5.2e-05 (inactive). Besides, the slope in assay [6] is 0.00562 (inactive).
Take `CSCCC(NC(=O)c1ccco1)C(=O)O` (centres undefined): the cell count in assay [1] worked out at 411. Besides, the inhibition in assay [1] was 4.4% (inactive); in assay [3], -358% (inactive); in assay [7], -9.48% (inactive); in assay [8], -11.3% (inactive). Also, the inhibition of aggregation in assay [2] was -0.5% (inactive). The nuclei count was 105% in assay [2] and 143% in assay [3]. Moreover, the fluorescence slope in assay [4] was -0.534 (inactive). In addition, in assay [5], the NADPH fluorescence slope is -4e-05 (inactive). In addition, the slope in assay [6] was 0.00451 (inactive).
With `COc1ccc(C2=NOC(C(=O)NC3CCCCC3)C2)cc1OC` (centres undefined), the cell count in assay [1] was 832. Also, the inhibition in assay [1] is -14.3% (inactive); in assay [3], -84.9% (inactive); in assay [7] it was 14.9% (inactive); in assay [8], 20.1% (inactive). For the same molecule, the inhibition of aggregation in assay [2] is 1.9% (inactive). Also, the nuclei count in assay [2] came out at 104%; in assay [3] it was 96.1%. For the same molecule, the fluorescence slope in assay [4] was -0.547 (inactive). Further, the NADPH fluorescence slope in assay [5] was -4.1e-05 (inactive). Moreover, in assay [6], the slope is 0.00464 (inactive).
For the molecule `CCN1CCN(C(=O)c2oc(=O)c3ccccc3c2-c2ccc(C)cc2)CC1`, the cell count in assay [1] was determined as 805. Further, the inhibition in assay [1] was -15.2% (inactive); in assay [3], -58.3% (inactive); in assay [7] it was 10.4% (inactive); in assay [8], 27.7% (inactive). Also, the inhibition of aggregation in assay [2] is 8.7% (inactive). Moreover, the nuclei count in assay [2] was 94.3%; in assay [3] it was 121%. Further, the fluorescence slope in assay [4] was -0.49 (inactive). In addition, the NADPH fluorescence slope in assay [5] is -4.9e-05 (inactive). For the same molecule, in assay [6], the slope is 0.00617 (inactive).
Take `O=C(COC(=O)CSc1nnc(-c2ccc(Cl)cc2)o1)NCc1ccc2c(c1)OCO2`: in assay [1], the cell count was 517. Also, the inhibition in assay [1] was -2.4% (inactive); in assay [3] it was 9.2% (inactive); in assay [7] it was 8.92% (inactive); in assay [8], 17.2% (inactive). In addition, the inhibition of aggregation in assay [2] is 4.7% (inactive). Further, the nuclei count in assay [2] was determined as 123%; in assay [3], 107%. The fluorescence slope in assay [4] was -0.587 (inactive). In addition, the NADPH fluorescence slope in assay [5] is -3.7e-05 (inactive). Besides, the slope in assay [6] is 0.00607 (inactive).
As for `Cn1c(NC(=O)c2ccccc2NC(=O)C(C)(C)C)nc2ccccc21`, in assay [1], the cell count was determined as 704. Further, the inhibition is -3.2% (inactive) in assay [1], -10.7% (inactive) in assay [3], 1.78% (inactive) in assay [7] and -25.9% (inactive) in assay [8]. The inhibition of aggregation in assay [2] is 11.9% (inactive). The figures for the nuclei count in assay [2] and in assay [3] were 98.3% and 126%, respectively. Moreover, the fluorescence slope in assay [4] was -0.163 (active). In assay [5], the NADPH fluorescence slope was 5.8e-06 (inactive). Besides, the slope in assay [6] was 0.00774 (inactive).
Turning to `COc1ccc(-c2ccc(-c3nnn(CC(C)=O)n3)cc2)cc1`, the cell count in assay [1] was 277. For the same molecule, the inhibition in assay [1] is -6.2% (inactive); in assay [3] it was -65% (inactive); in assay [7], -41% (inactive); in assay [8], -130% (inactive). Also, the inhibition of aggregation in assay [2] is -10.7% (inactive). Further, the nuclei count in assay [2] is 111%; in assay [3] it was 130%. Further, in assay [4], the fluorescence slope was -0.516 (inactive). Also, the NADPH fluorescence slope in assay [5] was -4.2e-05 (inactive). For the same molecule, the slope in assay [6] was 0.00693 (inactive).
`CC1(C)CC(=O)C2=C(C1)OC(=O)C2(NC(=O)c1cccs1)C(F)(F)F` (centres undefined): the cell count in assay [1] was determined as 607. For the same molecule, the inhibition in assay [1] is -8.2% (inactive); in assay [3] it was -9.5% (inactive); in assay [7] it was 1.37% (inactive); in assay [8] it was 15.7% (inactive). In addition, the inhibition of aggregation in assay [2] is 5.3% (inactive). Besides, the nuclei count amounted to 104% in assay [2] and 85.7% in assay [3]. The fluorescence slope in assay [4] was -0.598 (inactive). Besides, the NADPH fluorescence slope in assay [5] is -4.5e-05 (inactive). Also, in assay [6], the slope is 0.00633 (inactive).
As for `CC1NC(=O)NC1CCCCCC(=O)NCCc1ccccc1` (centres undefined), in assay [1], the cell count came to 391. Also, the inhibition in assay [1] was 7.3% (inactive); in assay [3] it was -86.2% (inactive); in assay [7], 5.75% (inactive); in assay [8], 15.3% (inactive). Also, the inhibition of aggregation in assay [2] was 7.5% (inactive). Also, the nuclei count in assay [2] is 110%; in assay [3] it was 113%. Further, the fluorescence slope in assay [4] is -0.441 (inactive). Further, in assay [5], the NADPH fluorescence slope was -1.4e-05 (inactive). Further, the slope in assay [6] is 0.006 (inactive).
With `CCOC(=O)c1sc2nc(NC(=O)C3CCCCC3)sc2c1C`, in assay [1], the cell count was found to be 570. In addition, the inhibition was -0.8% (inactive) in assay [1], 19.5% (inactive) in assay [3], -10.3% (inactive) in assay [7] and -9.22% (inactive) in assay [8]. Further, in assay [2], the inhibition of aggregation is 4.6% (inactive). The nuclei count in assay [2] stood at 92.9%; in assay [3], 96%. In addition, the fluorescence slope in assay [4] is -0.533 (inactive). Also, the NADPH fluorescence slope in assay [5] is -2.5e-05 (inactive). Moreover, the slope in assay [6] is 0.00612 (inactive).
In the case of `c1ccc(-c2nnc(-c3ccco3)n2-c2ccccc2)cc1`, the cell count in assay [1] worked out at 383. The inhibition in assay [1] is 4.1% (inactive); in assay [3], -75.9% (inactive); in assay [7], 15.2% (inactive); in assay [8], 20.5% (inactive). Further, the inhibition of aggregation in assay [2] is 8.4% (inactive). The nuclei count in assay [2] is 102%; in assay [3], 126%. In addition, in assay [4], the fluorescence slope was -0.47 (inactive). In assay [5], the NADPH fluorescence slope was -2.4e-05 (inactive). Moreover, in assay [6], the slope was 0.00639 (inactive).
For the molecule `CCn1c(=O)c(C(=O)NCCc2ccccc2)c(O)c2ccccc21`, the cell count in assay [1] was determined as 724. For the same molecule, the inhibition is -0.3% (inactive) in assay [1], -9.2% (inactive) in assay [3], 18.3% (inactive) in assay [7] and 12.5% (inactive) in assay [8]. The inhibition of aggregation in assay [2] is -18.1% (inactive). The nuclei count in assay [2] worked out at 96.4%; in assay [3], 104%. Also, the fluorescence slope in assay [4] is -0.302 (inactive). For the same molecule, the NADPH fluorescence slope in assay [5] was -2.8e-06 (inactive). The slope in assay [6] was 0.0106 (inactive).
As for `O=C(NCc1ccco1)c1cc2cc3ccc(Cl)cc3nc2o1`, the cell count in assay [1] worked out at 198. The inhibition in assay [1] was -4.9% (inactive); in assay [3], -23.3% (inactive); in assay [7], -5.73% (inactive); in assay [8] it was -43.3% (inactive). Besides, the inhibition of aggregation in assay [2] is 12.7% (inactive). Further, the nuclei count turned out to be 105% in assay [2] and 118% in assay [3]. Further, in assay [4], the fluorescence slope was -0.489 (inactive). Besides, the NADPH fluorescence slope in assay [5] was -3.4e-05 (inactive). The slope in assay [6] is 0.00854 (inactive).
Consider `Cn1cnc(S(=O)(=O)NCc2cccs2)c1`, for which the cell count in assay [1] is 417. Besides, the inhibition is 10.8% (inactive) in assay [1], -43.8% (inactive) in assay [3], -2.25% (inactive) in assay [7] and 6.69% (inactive) in assay [8]. The inhibition of aggregation in assay [2] was -26.8% (inactive). The nuclei count in assay [2] was determined as 101%; in assay [3], 132%. In addition, the fluorescence slope in assay [4] is -0.541 (inactive). The NADPH fluorescence slope in assay [5] was 3.3e-05 (inactive). The slope in assay [6] was 0.00567 (inactive).
